G9a block: qHTS Assay for Inhibitors of Histone Lysine Methyltransferase G9a | Histone-lysine N-methyltransferase EHMT2 (Homo sapiens), Q96KQ7 | G9a H3K9 monomethylation, AlphaScreen, 2 h | Potency, µM (top dose mostly 102 µM), inactives show top-dose activity, negative = inhibition, most hits filed as inhibitors | 350,000 compounds, 8.8% hits; also: % is scaled to controls: 0 for no effect and ±100 for the full control effect; nearly all actives have a fitted effect of over 75% in size
Target sequence (Q96KQ7 913-1193 limits assumed): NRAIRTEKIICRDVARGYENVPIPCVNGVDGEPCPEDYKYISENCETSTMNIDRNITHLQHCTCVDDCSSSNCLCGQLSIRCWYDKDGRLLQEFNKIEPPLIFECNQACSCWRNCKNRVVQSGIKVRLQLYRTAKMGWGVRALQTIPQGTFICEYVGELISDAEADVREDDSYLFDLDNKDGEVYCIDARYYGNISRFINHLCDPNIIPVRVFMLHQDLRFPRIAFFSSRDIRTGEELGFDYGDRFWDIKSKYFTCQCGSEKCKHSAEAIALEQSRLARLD
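Methyltransferase reactions run at room temperature for 2 h (20 nM enzyme, 500 nM biotin-H3K9 peptide, 20 uM SAM) after a 15 min compound preincubation; product detected by AlphaScreen beads and anti-H3K9me1 antibody.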
JMJD2A Tudor inh: qHTS Assay for Inhibitors of JMJD2A-Tudor Domain; Lysine-specific demethylase 4A (Homo sapiens), O75164; 390,000 compounds, 4.4% hits; Potency, µM (top dose mostly 114 µM), without a hit: top-dose activity change, negative = inhibition, hits mostly inhibitors; AID 504339, 2011; AlphaScreen JMJD2A-Tudor / H3K4me3 peptide binding; also: % is scaled to controls: 0 for no effect and ±100 for the full control effect; nearly all actives have a fitted effect of over 50% in size
HP1b chromo inh: HTS for Inhibitors of HP1-beta Chromodomain Interactions with Methylated Histone Tails | AlphaScreen HP1-beta / biotin-H3K9me3 peptide binding | Potency, µM (titrated, usually from 114 µM), for the others: at the top dose activity change, negative = inhibition, most hits filed as inhibitors | 390,000 compounds, 0.56% hits | AID 540317, 2011; also: nearly all actives have a fitted effect of over 70% in size
Target sequence (P83916 whole entry, looked up): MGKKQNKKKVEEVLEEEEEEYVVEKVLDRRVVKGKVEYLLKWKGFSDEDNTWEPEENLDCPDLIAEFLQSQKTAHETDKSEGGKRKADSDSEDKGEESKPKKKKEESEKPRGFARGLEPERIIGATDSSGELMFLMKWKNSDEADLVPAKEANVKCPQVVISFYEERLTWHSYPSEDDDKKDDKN
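AlphaScreen: HP1-beta (50 nM) preformed 30 min with biotin-H3(1-18)K9me3 peptide (50 nM) in PBS pH 7.4, 0.01% Tween-20. Compound added for 30 min at RT, then streptavidin donor/nickel chelate acceptor beads (10 ug/mL) for 30 min.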
GLS inhibitor: qHTS for Inhibitors of Glutaminase (GLS); GLS enzymatic activity, qHTS titration; Potency, µM (doses to about 45.5 µM), for the others: at the highest dose activity change, negative = inhibition, actives largely listed as inhibitors; 410,000 compounds, 0.21% hits; also: % is scaled to controls: 0 for no effect and ±100 for the full control effect
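Two-point fluorescence kinetic (t0, 30 min RT) for hKGA; glutamate detected via glutamate oxidase–HRP–Amplex Red. Substrate: 1 mM L-glutamine solution; buffer 45 mM KH2PO4, pH 8.2.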
BAZ2B block: qHTS Assay for Inhibitors of BAZ2B. Potency, µM (top dose mostly 114 µM), without a hit: at the top dose activity change, negative = inhibition, actives largely listed as inhibitors. Bromodomain adjacent to zinc finger domain protein 2B (Homo sapiens), Q9UIF8. AlphaScreen BAZ2B-H3K14Ac peptide displacement. 360,000 compounds, 4.4% hits. AID 504333, 2011; also: % is scaled to controls: 0 for no effect and ±100 for the full control effect; nearly all actives have a fitted effect of over 60% in size
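Protein-peptide AlphaScreen: BAZ2B 50 nM, b-H3K14Ac 50 nM, 1x PBS pH 7.4 + 0.01% Tween-20. Preincubation 30 min RT; cpd 30 min RT (top 110 uM); beads 20 min RT, light-protected.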
Starred values were filed as active, the others as inactive; ? = inconclusive; . = no result given; [ ] = another dose, or the depositor's remark. Rows were chosen to be rich in hits. Some 10% of all compounds tested hit in one or more screens of this group. Calls follow the shape of the dose curve; as a rule, active = well fitted curve in the direction sought with a large enough effect; inconclusive = small, poorly fitted or top-dose-only effect, or another doubt; inactive = no such curve, though single readings can be large; an effect the other way counts as inactive or inconclusive. Potency is read from the fitted curve at half-maximal effect.

SMILES	G9a block	JMJD2A Tudor inh	HP1b chromo inh	GLS inhibitor	BAZ2B block
COc1ccc(CN(C(=O)COc2ccc(C)c(C)c2)C2CCS(=O)(=O)C2)cc1OC (centres undefined)	6%	-13%	20%	-4%	4%
Cc1nc(-n2[nH]c3c(c2=O)CCCC3)[nH]c(=O)c1Cc1ccccc1	52%[59 µM]	?	-5%	1%	?
O=C(NCc1ccc2c(c1)OCO2)Nc1ccc2nsnc2c1	4%	-8%	38%	20%	2%
COc1ccc2[nH]c3c(=O)n(Cc4ccc(C(=O)NCC5CCCO5)cc4)c(=S)[nH]c3c2c1 (centres undefined)	1.3µM*	10µM*	16%	?	?
CCOC(=O)C1(Cc2cccc(OC)c2)CCN(C2CCOCC2)CC1	50µM*	-16%	-13%	3%	50µM*
N#C/C(=C\c1ccc(OCc2ccc(C(=O)O)cc2)cc1)C(=O)NCc1ccccc1	?	?	42%	6%	?
COc1ccc(S(=O)(=O)N2CCCCCC2)cc1NC(=O)CN1C(=O)NC(C)(c2ccc(C)cc2)C1=O (centres undefined)	6%[0.501 µM]	-21%	26%	-1%	1%
Cc1cnc(SCCc2ccncc2)nc1C	8.9µM*	.	.	.	4%
CCN(CC)C(=O)C1CCCN(Cc2ccc3ccccc3c2)C1 (centres undefined)	?	22µM*	3%	3%	?
CCOC(=O)c1[nH]c(C)c(CCC(=O)Nc2ccccc2OCC)c1C	-27%[59 µM]	-28%	6%[57 µM]	-14%	-1%
COc1ccc(Oc2nc(-c3ccccn3)nc3ccccc23)cc1	.	?	6%	?	-16%
O=c1c2cc(N3CCOCC3)ccc2[nH]c(=S)n1CCCN1CCCCC1	-18%[12.7 µM]	?	25%	23%	2%
O=C(NCC(=O)N1CCN(C(=O)c2ccco2)CC1)c1cccc(Cl)c1	-1%[12.7 µM]	-4%	22%	4%	-2%
COc1cc(NC(=O)c2ccc(-c3cn[nH]c3)c3ccoc23)cc(OC)c1OC	.	.	.	8%	.
CCCc1c(C(=O)N/N=C/C2CC=CCC2)nnn1-c1nonc1N (centres undefined)	.	.	.	1%	.
CC1CCCC/C1=N/Nc1ccc([N+](=O)[O-])cc1[N+](=O)[O-] (centres undefined)	35µM*	50µM*	-60%	9%	?
S=c1nc[nH]c2c1ncn2C1CCCO1 (centres undefined)	10µM*	2µM*	-17%[57 µM]	-1%	?
COc1cc(CN2CCCC(C)C2)cc([N+](=O)[O-])c1O (centres undefined)	-19%[59 µM]	-11%	2%	23%	-9%
S=c1[nH]nc(SCc2ccccc2)c2[nH]cnc12	.	-31%	-32%	7.1µM*	.
COc1cccc(/C=C2\SC(=S)N(CCC(=O)N3CCCCC3)C2=O)c1	5%	-20%	10%	-7%	-30%
Cc1cc(NC(=O)N(C)CCc2c(C)nn(C)c2C)ccc1Br	10%[59 µM]	-11%	20%	6%	-5%
CN(C(=O)COC(=O)c1cncc(Br)c1)C1CCCCC1	.	-1%	27%	-10%	.
CCN(CC)S(=O)(=O)c1ccc(/C=C/C(=O)OCC(=O)NCc2ccco2)cc1	.	32µM*	?	-4%	.
CC(C)(C)Cc1c(-c2ccc(Cl)cc2)nc2ccc(Cl)cn12	.	.	.	-2%	.
COc1ccccc1N=Nc1[nH]c2ccc(C)cc2c1O	11µM*	?	-1%	-5%	50µM*
SMILES	G9a block	JMJD2A Tudor inh	HP1b chromo inh	GLS inhibitor	BAZ2B block
COc1cccc(CN2CCCCC2C(=O)O)c1 (centres undefined)	9%	-18%	18%	0%	-1%
FC(F)(F)c1ccc(Cl)c(-n2c(-c3ccco3)n[nH]c2=S)c1	10µM*	?	50%	0%	-13%
Cn1c(SCC(=O)N2CCOCC2)nnc1-c1cccc(NC(=O)c2ccccc2F)c1	?	-5%	32%	1%	11%
COc1ccc(S(=O)(=O)CCC(=O)Nc2cc(C)ccc2OC)cc1	28µM*	-13%	33%	0%	-1%
Cn1c(=O)c2cc(S(=O)(=O)NCCC(=O)Nc3ccccc3F)ccc2n(C)c1=O	.	-12%	21%	-1%	4%
S=c1[nH]nc(-c2cccc(Cl)c2)n1/N=C/c1ccco1	3.5µM*	32µM*	-18%	-11%	-29%
Cc1nn(Cc2n[nH]c(=S)n2Cc2ccccc2)c(C)c1Cl	2.5µM*	?	16%	3%	-22%
O=C(O)c1ccc2c(c1)C(=O)N(Cc1ccco1)C2=O	56µM*	?	-19%	36%	-23%
Cc1ccc(NC(=O)CSC2=C(C#N)C(c3ccc4c(c3)OCO4)C3=C(CCCC3=O)N2)c(C)c1 (centres undefined)	50µM*	-26%	30%	6%	-34%
COc1cc(C2C(C#N)=C(SC)NC3=C2C(=O)CCC3)ccc1O (centres undefined)	?	-8%	6%	0%	-5%
CC(=O)c1c(C)oc(C)c1CSCc1ccc(C(=O)O)o1	?	14µM*	-28%	?	?
C[C@H]1CN([C@@H](C)CO)C(=O)Cc2cc(NC(=O)C3CC3)ccc2O[C@H]1CN(C)Cc1ccc(Oc2ccccc2)cc1	.	?	8%	1%	.
Cc1ccc(C)c(N2CCN(Cc3nnc(-c4ccc5c(c4)OCO5)o3)CC2)c1	-8%[59 µM]	?	2%	7%	-28%
Cc1ccc(S(=O)(=O)c2nc(S(C)(=O)=O)sc2N2CCCCCC2)cc1	.	?	36%	-10%	-34%
COc1cccc(C(=O)N2CCOCC2)c1OC	-17%	-26%	26%	2%	4%
OC(CNC1Cc2ccccc2C1)COc1ccc(Cl)cc1 (centres undefined)	-28%	-4%	30%	-4%	-4%
COc1ccc(/C(O)=C2/C(=O)C(=O)N(CCN3CCOCC3)C2c2ccc(C)cc2)cc1 (centres undefined)	45µM*	-22%	33%	-7%	-20%[57.1 µM]
Cc1cccc(Nc2nc(N)c([N+](=O)[O-])c(N3CCCC(C)C3)n2)c1 (centres undefined)	40µM*	40µM*	-37%	15%	40µM*
NS(=O)(=O)c1ccc(N=Nc2c[nH]c(=O)c(O)c2)cc1	11µM*	7.1µM*	50µM*	-6%	7.9µM*
COc1ccc(C2C(C(=O)c3ccc(C)o3)=C(O)C(=O)N2Cc2cccnc2)cc1 (centres undefined)	50µM*	35µM*	16%	-29%	-17%
Cc1cc(C)c2c(n1)sc1c(=O)[nH]c(SCc3ccccc3)nc12	?	-4%	52%	-5%	-1%
Cc1ccc(NC(=O)CSc2nncn2C)c(C)c1	4%[59 µM]	-9%	28%	-5%	2%
CCCCOC(=O)Nc1ccc(N2CCCCC2)cc1	7.9µM*	28µM*	?	28%	?
O=C(Nc1ccccc1C(F)(F)F)N1CCC(CN2CCc3ccccc3C2)CC1	0%[59 µM]	4%	22%	9%	-1%

Bioassay records from PubChem.
